Measured values from PubChem BioAssay AID588856 (National Center for Advancing Translational Sciences (NCATS), 2011).
Out of some 410,000 compounds screened, about 3,100 (0.76%) were called active. Entries that show only a call come without a potency. Calls come from the whole dose curve; as a rule, active = well fitted cell-killing curve with a large enough effect; inactive = no such curve, though single readings can be large or run the other way. This excerpt belongs to a sample that is enriched for actives.

experiment: qHTS for Inhibitors of TGF-b: Cytotox Counterscreen; conditions: HepG2 CAGA-GFP viability, ATP luminescence, 18 h; series mostly up to 46.1 µM
Method in brief: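 HepG2 CAGA-GFP cells (1000/well, DMEM with 1% FBS) received compound, then TGF-beta at 500 pg/mL final, and were incubated 18 hours at 37 degrees C. Viability was read by CellTiter-Glo luminescence. Media-only wells were set as complete cell-killing and DMSO as no toxicity.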
Potency is the fitted concentration of half-maximal effect.

| SMILES | Potency |
| --- | --- |
| COc1cccc(CNc2nccn(-c3ccc(OC)c(OC)c3)c2=O)c1 | inactive |
| COc1ccc(N2C(=O)CS(=O)(=O)C23C(=O)N(Cc2ccc(C)cc2)c2ccccc23)cc1Cl (stereo not given) | inactive |
| COc1ccccc1N1CCN(c2ccc(=O)n(CC(=O)NCc3ccc(OC(C)C)cc3)n2)CC1 | inactive |
| COc1ccc2oc(-c3ccc(C)c(NC(=O)c4sc5ccccc5c4Cl)c3)nc2c1 | inactive |
| COc1ccccc1CNS(=O)(=O)c1cc(Br)cc2c1N(C(C)=O)C(C)C2 (stereo not given) | inactive |
| CCCOc1ccc(C2c3c(-c4ccccc4O)n[nH]c3C(=O)N2Cc2cccnc2)cc1 (stereo not given) | inactive |
| Cc1cccc(NS(=O)(=O)c2ccc(-c3cnc(C4CC4)o3)cc2)c1 | inactive |
| Cc1ccc(S(=O)(=O)CCC(=O)OCc2ccccc2)cc1 | inactive |
| Cc1ccccc1Cn1c2ccccc2c2cnn(CC(=O)NCc3ccco3)c(=O)c21 | inactive |
| COc1ccc(-c2nc(CN3CCC(C(=O)NCc4ccccc4)CC3)c(C)o2)cc1OC | inactive |
| Cc1cc2nc(-c3ccc(NC(=O)c4cc5ccccc5o4)cc3)oc2cc1C | inactive |
| Cc1cccnc1C(NC(=O)C1CCN(Cc2ccc(Cl)c(Cl)c2)CC1)c1ccc(Cl)cc1 (stereo not given) | inactive |
| O=S(=O)(c1ccc(Br)cc1)N1CCC(c2nc3ccccc3[nH]2)CC1 | inactive |
| CCOC(=O)C1CCCN(C(=O)c2ccc3c(c2)sc2nc(-c4ccc(CC)cc4)cn23)C1 (stereo not given) | inactive |
| CCCSc1ncc(Cl)c(C(=O)Nc2c(C(=O)Nc3ccccc3)oc3ccccc23)n1 | inactive |
| Cc1ccccc1CN1CCC(C(=O)Nc2ccc(Oc3cccnc3)cc2)CC1 | inactive |
| Cc1nc(SCC(=O)Nc2ccc(C(=O)O)cc2)n[nH]1 | inactive |
| CC(C)c1ccc(Cn2c(COc3ccccc3)nc3ccccc32)cc1 | inactive |
| NC(Cc1ccc(F)cc1)c1csc(Nc2nncc3ccccc23)n1 (stereo not given) | 15.8 µM (active) |
| CC(=O)c1ccc(NC(=O)C2CCN(S(=O)(=O)c3c(C)noc3/C=C/c3ccc(C)cc3)CC2)cc1 | inactive |
| CCN1/C(=C\c2ccc3ccccc3[n+]2CC)Sc2cc(C)ccc21 | 11.2 µM (active) |
| COc1ccc(Cn2ccc3nc(C)c(C(=O)Nc4ccc(C)c(F)c4)cc3c2=O)cc1 | inactive |
| Nc1ncnc2nnsc12 | inactive |
| O=C(Cn1nc(Cc2cccnc2)c2ccccc2c1=O)N1CCN(c2ccccc2F)CC1 | inactive |
| CCOc1ccc(OCC)c(NC(=O)c2cc(C)nc3c2c(C)nn3-c2cccc(Cl)c2C)c1 | inactive |

| SMILES | Potency |
| --- | --- |
| CC(=O)OC1=C(C(C)=O)N(Cc2ccccc2)S(=O)(=O)c2ccccc21 | inactive |
| CN(C)c1ccc(/C=C/c2c3ccccc3nc3ccccc23)cc1 | inactive |
| CC(C)(C)OC(=O)N1CCC(c2c(C(=O)NCc3ccccn3)cnn2-c2ccc(F)cc2)CC1 | inactive |
| COc1cccc(CC2(CO)CCN(Cc3cnc(-c4cccc(C)c4)nc3)CC2)c1 | inactive |
| CC1=C(C(=O)N2CCN(c3cccc(C(F)(F)F)c3)CC2)C2(CCCCC2)OC1=O | inactive |
| O=C(CSc1nnc(CN2CCCC2)n1-c1ccc(F)cc1)c1ccc2c(c1)OCO2 | inactive |
| Cc1c(CN2CCC(CO)(CCOc3ccccc3)CC2)[nH]c2ccc(Cl)cc12 | 20 µM (active) |
| CCCOc1ccc(C(=O)C(CCC(CNCC)C(=O)c2ccc(OCCC)cc2)CNCC)cc1 (stereo not given) | 3.16 µM (active) |
| O=C(CSc1oc(-c2ccco2)nc1S(=O)(=O)c1ccc(Cl)cc1)c1ccccc1 | inactive |
| CCOc1ccccc1NC(=O)CCn1cnnn1 | inactive |
| Cc1cc(OC(C)C(=O)Nc2sc3c(c2C(N)=O)CCCC3)ccc1Cl (stereo not given) | inactive |
| Cc1nnnn1/C(=C\c1ccccc1)C(=O)OCC(=O)N1CC2(C)CC1CC(C)(C)C2 (stereo not given) | 7.94 µM (active) |
| C=COC(=O)N1CCN(/[N+]([O-])=N/Oc2ccc([N+](=O)[O-])cc2[N+](=O)[O-])CC1 | inactive |
| CN(C)CCCN(C(=O)c1ccc(S(=O)(=O)N2CCCCCC2)cc1)c1nc2ccc(Br)cc2s1 | 22.4 µM (active) |
| Cc1cccc2c1N(CCOc1ccccc1)C(=O)C2=O | inactive |
| COc1ccc(C)cc1Nc1nc2ccccc2c2nnc(C)n12 | inactive |
| Oc1cccc2cc(-c3ccncc3)cnc12 | 2.82 µM (active) |
| CC(=O)c1c(C)n(S(=O)(=O)c2ccc(Cl)cc2)c2ccc(NS(=O)(=O)c3ccc(Cl)cc3)cc12 | inactive |
| O=C(Nc1cccc2cccnc12)C(F)(F)F | inactive |
| COc1ccc(N(CC(=O)N/N=C/c2cccs2)S(=O)(=O)c2ccc(OC)c(OC)c2)cc1 | inactive |
| CN(C)c1ccc(/C=C/c2sc3ccccc3[n+]2CCCCBr)cc1 | inactive |
| CCc1ccccc1NC(=O)c1ccc2nc(CCc3ccccc3)oc2c1 | inactive |
| SCc1nc2ccc(Cl)cc2[nH]1 | inactive |
| COc1ccc(-c2ccc(OC)c(C3C4C=CCC(C)C4C(=O)N3Cc3ccccc3)c2)cc1C (stereo not given) | inactive |
| COc1cc(/C=C/c2ccc(/C=C/c3cc(OC)c(OC)c(OC)c3)cc2)cc(OC)c1OC | inactive |

| SMILES | Potency |
| --- | --- |
| Cc1ccc(N(Cc2ccccc2O)C(=O)c2ccccc2F)cc1 | inactive |
| CCOc1ccc(C(=O)Nc2ccc3nc4c(c(Nc5ccccc5OC)c3c2)CCCC4)cc1 | inactive |
| CCOC(=O)c1c(NC(=O)c2ccc(S(=O)(=O)N3CCCC(C)C3)cc2)sc2c1CCN(C(C)C)C2 (stereo not given) | 10 µM (active) |
| COc1ccc(-c2nc3ccc(C(=O)NCc4ccc(C)cc4)cc3nc2-c2ccc(OC)cc2)cc1 | inactive |
| COc1ccc(NC(=O)CSc2nccn2C2CCCC2)cc1OC | inactive |
| Cc1cc2oc3ccc(NCCC4CCCN4C)cc3c(=O)c2cc1C (stereo not given) | 10 µM (active) |
| COCC(C)NC(=O)COc1nncc2ccccc12 (stereo not given) | inactive |
| Cc1cccc(NC(=O)N2CCC(CN3CCc4ccccc4C3)CC2)c1C | inactive |
| Cc1cccc(CSc2nc3ccncc3n2Cc2ccc(C(=O)O)cc2)c1 | inactive |
| CCC(C)CN1CCC(CO)(Cc2ccccc2Cl)CC1 (stereo not given) | inactive |
| O=C(CN(Cc1ccccc1)C(=O)c1ccc2c(c1)OCCO2)NCc1ccc2c(c1)OCO2 | inactive |
| Cc1csc(NCC(=O)c2c[nH]c3ccccc23)n1 | inactive |
| O=C(COc1cccc(F)c1)Oc1ccc(C(=O)c2ccccc2)cc1 | inactive |
| COc1ccc(Cl)cc1NC(=O)CN(C)Cc1ccc(OC)c(OC)c1 | inactive |
| Cc1ccc(N(Cc2cc(=O)[nH]c3ccccc23)C(=O)CCl)cc1 | 17.8 µM (active) |
| Cc1cccc(-c2nnc(SC(C)C(=O)Nc3ccccc3)n2C)c1 (stereo not given) | inactive |
| CCOC(=O)/C(=C\c1ccc([N+](=O)[O-])cc1)C(=O)c1cc(C(C)=O)c(Nc2ccccc2)s1 | 5.01 µM (active) |
| CCc1nc2ccc(C(=O)N(C)CCN(C)C)cn2c1N(CC)CCOC | inactive |
| CCN(CC)CCNC(=O)Cn1ncc2c3ccccc3n(Cc3ccccc3C)c2c1=O | 15.8 µM (active) |
| COc1cccc2sc(N(CCCN(C)C)C(=O)CCS(=O)(=O)c3ccccc3)nc12 | 3.55 µM (active) |
| CCC(C)N(c1ccc(/C=C/c2ccnc3ccccc23)cc1)C(C)CC (stereo not given) | inactive |
| CC(C)(C)C1CCC(NC(=O)c2cnn3c2NC(=C2CC2)C=C3C(F)F)CC1 (stereo not given) | inactive |
| Cc1ccc(C(NC(=O)C2CCN(CCOc3ccc(Cl)cc3Cl)CC2)c2ccccn2)cc1 (stereo not given) | 20 µM (active) |
| O=C(C[n+]1ccncc1)c1ccc2c(c1)CCCC2 | inactive |
| COc1ccc(-c2nc3cc(C)ccn3c2NC2CCCCC2)cc1SC1CCCCC1 | inactive |

| SMILES | Potency |
| --- | --- |
| O=C(N[C@@H]1C/C=C\C[C@@H](CC(=O)N(CCO)Cc2ccccc2)C(=O)N[C@H](Cc2ccccc2)COC1=O)OCC1c2ccccc2-c2ccccc21 | inactive |
| COc1cccc(CNC(=O)C(=O)NCC(c2cccs2)S(=O)(=O)c2ccccc2)c1 (stereo not given) | inactive |
| CC(=O)c1ccc(NC(=O)COc2ccccc2-c2nc(-c3ccccc3)no2)cc1 | inactive |
| Cc1ccc(C)c(OCC(=O)Nc2sc3c(c2C#N)CCCC3)c1C | inactive |
| CCCOc1ccc(NC(=O)CC2C(=O)N(c3ccccc3)C(=O)N2Cc2ccco2)cc1 (stereo not given) | inactive |
| Cc1ccc(NC(=O)c2nc(S(=O)(=O)Cc3cccc(C)c3)ncc2Cl)cc1 | 7.08 µM (active) |
| Cc1cccc(CCNC(=O)c2ccc3c(c2)nc2n3CCC(C)C2)c1 (stereo not given) | inactive |
| O=C1C=CC(=O)N1c1ccc(N2CCCCC2)cc1 | 17.8 µM (active) |
| CN(C)S(=O)(=O)c1ccc(C(=O)N(Cc2cccnc2)c2nc3c(F)cc(F)cc3s2)cc1 | inactive |
| O=C(C1COc2ccccc2O1)N(Cc1cccnc1)c1nc2c(F)cc(F)cc2s1 (stereo not given) | inactive |
| CN(N=O)c1ccc(C=C2c3ccccc3-c3ccccc32)cc1 | inactive |
| Cc1c(CCO)sc[n+]1CC(=O)c1ccc2ccccc2c1 | inactive |
| N#Cc1ccc[n+](CC(=O)c2ccc(O)c(O)c2)c1 | inactive |
| CC1=C/C(=N\OS(=O)(=O)c2ccccc2)C=CC1=O | 12.6 µM (active) |
| Cc1ccc(S(=O)(=O)N(CCCN(C)C)Cc2ccc3c(c2)OCO3)cc1 | inactive |
| Cc1c(C)n(Cc2ccc(Cl)cc2)c2ccc(C(=O)N3CCN(c4ccccc4F)CC3)cc12 | inactive |
| Cc1cccc(CN2Cc3cccc4c3[C@H](C=CC4)CC2=S)c1 | inactive |
| CCCNC(=O)C(CC)n1nc(CC)n2c(cc3oc(C)cc32)c1=O (stereo not given) | inactive |
| O=C(Cn1c(=O)nc(-c2ccccc2)c2cc(Cl)ccc21)NCc1ccc(Cl)cc1 | inactive |
| C/C=C/NNC(=O)Cc1ccc(OC)cc1 | inactive |
| FC(F)(F)c1cc(Nc2nc3ccccc3c3nncn23)ccc1Cl | inactive |
| CCc1ccc(NS(=O)(=O)c2ccc3[nH]cc(C(=O)NCCc4cccc(C)c4)c(=O)c3c2)cc1 | inactive |
| O=C(/C=C/c1cn(CC(O)CN2CCc3ccccc32)c2ccccc12)c1ccc(Br)cc1 (stereo not given) | inactive |
| CCc1ccc(C(=O)CC2(O)C(=O)N(CCc3ccccc3)c3ccc(Br)cc32)cc1 (stereo not given) | 14.1 µM (active) |
| COc1ccccc1NC(=O)C1=C(C)Nc2ncnn2C1c1sccc1C (stereo not given) | inactive |
